# Test results reported in the supplement of paper PMC8728848.
# The full list was thinned out, with the strongest signals kept by preference.
# B1: AT3G44510(29) (Arabidopsis thaliana), F4J341 (protein)
# chain: MEEHLQGRIKLHDGRYLAYKERGVPKDDAKFTIVLVHGFGSSKDMNFNVSQELVNEIGIYFVLYDRAGYGESDPNPKRSLKSEAYDVQELADGLEIGSRFYLIGISMGSYTVWSCLKHIPQRLAGVAMVAPVVNFRWPSIPKSLMPKDYRREVAKWSVWIANYFPGLLQWLVTQNMFSTTSMLEKNPVYFNDQDIEVLKHIKGFPMLTKEKLRERGVFGTLRSDFLVAFGDWDFDPADLPDPSLSGPEKGSSSVHIWQGYEDKVMPFQLQRCLCRKLPWIRYHEVPKGGHLIVHYDGICDAILKSLLLGEDLPMYKPKAVITEPA
# B2: PP2A1 (Arabidopsis thaliana) (protein)
# chain: MFRNQDSKYLIPVQKEAPPVTTLPMKASTVKSPHNCEAILRDADPPISLSSVNLSEQLRSGVFLKPKKQIKYWVDERNSNCFMLFAKNLSITWSDDVNYWTWFTEKESPNENVEAVGLKNVCWLDITGKFDTRNLTPGIVYEVVFKVKLEDPAYGWDTPVNLKLVLPNGKEKPQEKKVSLRELPRYKWVDVRVGEFVPEKSAAGEITFSMYEHAAGVWKKGLSLKGVAIRPKQHHHHHH
# Tests used:
# Experiment in all cases: glycan array binding signal (z-score within array); higher = stronger binding
# Details in all cases: glycan notation: IUPAC condensed, linker removed
# [1] = target: Fuc(a1-2)Gal(b1-3)GlcNAc
# How it was run: (§1)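 The binding signal is a Z-score computed within each array. Data were drawn from 3228 arrays in the Consortium for Functional Glycomics database, restricted to those with a known protein sequence. Scores were averaged over arrays of the same protein sequence at different concentrations or buffers, and over linkers, and negative values can be taken as non-binding.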
# [2] = target: Fuc(a1-2)Gal(b1-3)[Fuc(a1-4)]GlcNAc(b1-3)[Gal(b1-4)GlcNAc(b1-6)]Gal(b1-4)Glc
# How it was run: as §1
# [3] = target: Fuc(a1-2)Gal(b1-4)GlcNAc(b1-6)GalNAc
# How it was run: as §1
# [4] = target: Fuc(a1-2)Gal(b1-4)[Fuc(a1-3)]GlcNAc
# How it was run: as §1
# [5] = target: Fuc(a1-2)Gal(b1-4)[Fuc(a1-3)]GlcNAc(b1-2)Man(a1-3)[Fuc(a1-2)Gal(b1-4)[Fuc(a1-3)]GlcNAc(b1-2)Man(a1-6)]Man(b1-4)GlcNAc(b1-4)[Fuc(a1-6)]GlcNAc
# How it was run: as §1
# [6] = target: Fuc(a1-2)Gal(b1-4)[Fuc(a1-3)]GlcNAc(b1-3)Gal(b1-4)[Fuc(a1-3)]GlcNAc
# How it was run: as §1
# [7] = target: Fuc(a1-2)Gal3S(b1-4)GlcNAc
# How it was run: as §1
# [8] = target: Fuc(a1-2)[Gal(a1-3)]Gal
# How it was run: as §1
# [9] = target: Fuc(a1-2)[Gal(a1-3)]Gal(b1-4)GlcNAc(b1-2)Man(a1-3)[Fuc(a1-2)[Gal(a1-3)]Gal(b1-4)GlcNAc(b1-2)Man(a1-6)]Man(b1-4)GlcNAc(b1-4)[Fuc(a1-6)]GlcNAc
# How it was run: as §1
# [10] = target: Fuc(a1-2)[GalNAc(a1-3)]Gal(b1-3)GalNAc(b1-3)Gal(a1-4)Gal(b1-4)Glc
# How it was run: as §1
# [11] = target: Fuc(a1-2)[GalNAc(a1-3)]Gal(b1-3)GlcNAc(b1-2)Man(a1-3)[Fuc(a1-2)[GalNAc(a1-3)]Gal(b1-3)GlcNAc(b1-2)Man(a1-6)]Man(b1-4)GlcNAc(b1-4)[Fuc(a1-6)]GlcNAc
# How it was run: as §1
# [12] = target: Fuc(a1-2)[GalNAc(a1-3)]Gal(b1-4)[Fuc(a1-3)]GlcNAc
# How it was run: as §1
# [13] = target: Fuc(a1-2)[GalNAc(a1-3)]Gal(b1-4)[Fuc(a1-3)]GlcNAc(b1-3)GalNAc
# How it was run: as §1
# [14] = target: Fuc(a1-3)[GalNAc(b1-4)]GlcNAc6S
# How it was run: as §1
# [15] = target: Gal(a1-3)Gal(b1-4)Glc
# How it was run: as §1
# [16] = target: Gal(a1-3)GalNAc
# How it was run: as §1
# [17] = target: Gal(a1-3)[Gal(a1-4)]Gal(b1-4)GlcNAc
# How it was run: as §1
# [18] = target: Gal(a1-4)Gal(b1-4)Glc
# How it was run: as §1
# [19] = target: Gal(a1-4)Gal(b1-4)GlcNAc(b1-3)Gal(b1-4)Glc
# How it was run: as §1
# [20] = target: Gal(b1-3)GlcNAc
# How it was run: as §1
# [21] = target: Gal(b1-3)[Fuc(a1-4)]GlcNAc(b1-3)Gal(b1-3)[Fuc(a1-4)]GlcNAc
# How it was run: as §1
# [22] = target: Gal(b1-4)GlcNAc(a1-6)Gal(b1-4)GlcNAc
# How it was run: as §1
# [23] = target: Gal(b1-4)GlcNAc(b1-2)Man(a1-3)[Gal(b1-4)GlcNAc(b1-2)Man(a1-6)]Man(b1-4)GlcNAc(b1-4)GlcNAc
# How it was run: as §1
# [24] = target: Gal(b1-4)GlcNAc(b1-2)[Gal(b1-4)GlcNAc(b1-6)]Man(a1-6)[GlcNAc(b1-4)][Gal(b1-4)GlcNAc(b1-2)[Gal(b1-4)GlcNAc(b1-4)]Man(a1-3)]Man(b1-4)GlcNAc(b1-4)[Fuc(a1-6)]GlcNAc
# How it was run: as §1
# [25] = target: Gal(b1-4)GlcNAc(b1-3)Gal(b1-3)GlcNAc
# How it was run: as §1
# [26] = target: Gal(b1-4)GlcNAc(b1-3)Gal(b1-4)GlcNAc(b1-2)[Gal(b1-4)GlcNAc(b1-3)Gal(b1-4)GlcNAc(b1-6)]Man(a1-6)[Gal(b1-4)GlcNAc(b1-3)Gal(b1-4)GlcNAc(b1-2)Man(a1-3)]Man(b1-4)GlcNAc(b1-4)[Fuc(a1-6)]GlcNAc
# How it was run: as §1
# [27] = target: Gal6S(b1-4)Glc
# How it was run: as §1
# [28] = target: GalNAc(a1-3)GalNAc(b1-3)Gal(a1-4)Gal(b1-4)Glc
# How it was run: as §1
# [29] = target: GalNAc(b1-3)Gal(a1-4)Gal(b1-4)GlcNAc
# How it was run: as §1
# [30] = target: GalNAc(b1-3)Gal(a1-6)Gal(b1-4)Glc
# How it was run: as §1
# [31] = target: GalNAc(b1-3)GlcNAc
# How it was run: as §1
# [32] = target: GalNAc(b1-4)GlcNAc
# How it was run: as §1
# [33] = target: GalNAc4S6S(b1-4)GlcNAc
# How it was run: as §1
# [34] = target: GlcA(b1-3)Gal
# How it was run: as §1
# [35] = target: GlcA(b1-6)Gal
# How it was run: as §1
# [36] = target: GlcNAc(a1-4)Gal(b1-4)GlcNAc(b1-3)Gal(b1-4)Glc
# How it was run: as §1
# [37] = target: GlcNAc(a1-4)Gal(b1-4)GlcNAc(b1-3)Gal(b1-4)[Fuc(a1-3)]GlcNAc(b1-3)Gal(b1-4)[Fuc(a1-3)]GlcNAc
# How it was run: as §1
# [38] = target: GlcNAc(b1-3)Gal(b1-4)GlcNAc
# How it was run: as §1
# [39] = target: GlcNAc(b1-3)Gal(b1-4)GlcNAc(b1-2)[GlcNAc(b1-3)Gal(b1-4)GlcNAc(b1-6)]Man(a1-6)[GlcNAc(b1-3)Gal(b1-4)GlcNAc(b1-2)Man(a1-3)]Man(b1-4)GlcNAc(b1-4)GlcNAc
# How it was run: as §1
# [40] = target: Man(a1-2)Man(a1-6)[Man(a1-3)]Man(a1-6)[Man(a1-2)Man(a1-2)Man(a1-3)]Man
# How it was run: as §1
# [41] = target: Neu5Ac(a2-3)Gal(b1-3)GlcNAc(b1-3)Gal(b1-3)GlcNAc
# How it was run: as §1
# [42] = target: Neu5Ac(a2-3)Gal(b1-3)[Fuc(a1-4)]GlcNAc
# How it was run: as §1
# [43] = target: Neu5Ac(a2-3)Gal(b1-4)GlcNAc(b1-2)Man(a1-3)[Neu5Ac(a2-6)Gal(b1-4)GlcNAc(b1-2)Man(a1-6)]Man(b1-4)GlcNAc(b1-4)GlcNAc
# How it was run: as §1
# [44] = target: Neu5Ac(a2-3)Gal(b1-4)GlcNAc(b1-3)Gal(b1-4)GlcNAc(b1-6)[Gal(b1-3)]GalNAc
# How it was run: as §1
# [45] = target: Neu5Ac(a2-3)Gal(b1-4)[Fuc(a1-3)]GlcNAc(b1-3)Gal
# How it was run: as §1
# [46] = target: Neu5Ac(a2-3)Gal(b1-4)[Fuc(a1-3)]GlcNAc6S
# How it was run: as §1
# [47] = target: Neu5Ac(a2-6)Gal(b1-4)GlcNAc(b1-2)[Neu5Ac(a2-6)Gal(b1-4)GlcNAc(b1-4)]Man(a1-3)[GlcNAc(b1-4)][Neu5Ac(a2-6)Gal(b1-4)GlcNAc(b1-2)[Neu5Ac(a2-6)Gal(b1-4)GlcNAc(b1-6)]Man(a1-6)]Man(b1-4)GlcNAc(b1-4)GlcNAc
# How it was run: as §1
# [48] = target: Neu5Ac(a2-6)Gal(b1-4)GlcNAc(b1-3)Gal(b1-4)GlcNAc(b1-3)Gal(b1-4)GlcNAc(b1-2)Man(a1-3)[Neu5Ac(a2-6)Gal(b1-4)GlcNAc(b1-3)Gal(b1-4)GlcNAc(b1-3)Gal(b1-4)GlcNAc(b1-2)Man(a1-6)]GalNAc
# How it was run: as §1
# [49] = target: Neu5Gc(a2-8)Neu5Gc(a2-3)Gal(b1-4)GlcNAc(b1-3)Gal(b1-4)GlcNAc
# How it was run: as §1
# [50] = target: Neu5Ac(a2-3)Gal(b1-4)[Fuc(a1-3)]GlcNAc(b1-6)[Gal(b1-3)]GalNAc
# How it was run: as §1
# [51] = target: Neu5Ac(a2-3)Gal(b1-4)[Fuc(a1-3)]GlcNAc(b1-6)[Neu5Ac(a2-3)Gal(b1-3)]GalNAc
# How it was run: as §1
# [52] = target: Neu5Ac(a2-3)Gal6S(b1-4)GlcNAc
# How it was run: as §1
# [53] = target: Neu5Ac(a2-8)Neu5Ac(a2-3)[GalNAc(b1-4)]Gal(b1-4)Glc
# How it was run: as §1
# [54] = target: Neu5Ac(a2-8)Neu5Ac(a2-8)Neu5Ac(a2-3)Gal(b1-4)Glc
# How it was run: as §1
binder,measurement,setting,value
B1,glycan array binding signal (z-score),[1],0.123
same,glycan array binding signal (z-score),[2],0.203
same,glycan array binding signal (z-score),[3],-0.731
same,glycan array binding signal (z-score),[4],-0.381
same,glycan array binding signal (z-score),[5],-0.458
same,glycan array binding signal (z-score),[6],-0.951
same,glycan array binding signal (z-score),[7],3.33
same,glycan array binding signal (z-score),[8],2.08
same,glycan array binding signal (z-score),[9],-0.079
same,glycan array binding signal (z-score),[10],-0.123
same,glycan array binding signal (z-score),[11],-0.313
same,glycan array binding signal (z-score),[12],-0.818
same,glycan array binding signal (z-score),[13],6.03
same,glycan array binding signal (z-score),[14],-0.561
same,glycan array binding signal (z-score),[15],-0.538
same,glycan array binding signal (z-score),[16],2.52
same,glycan array binding signal (z-score),[17],7.13
same,glycan array binding signal (z-score),[18],3.6
same,glycan array binding signal (z-score),[19],-0.481
same,glycan array binding signal (z-score),[20],-0.484
same,glycan array binding signal (z-score),[21],-0.685
same,glycan array binding signal (z-score),[22],-0.378
same,glycan array binding signal (z-score),[23],-0.419
same,glycan array binding signal (z-score),[24],-0.121
same,glycan array binding signal (z-score),[25],-0.443
same,glycan array binding signal (z-score),[26],-0.519
same,glycan array binding signal (z-score),[27],-0.234
same,glycan array binding signal (z-score),[28],-0.476
same,glycan array binding signal (z-score),[29],3.41
same,glycan array binding signal (z-score),[30],-0.353
same,glycan array binding signal (z-score),[31],-0.421
same,glycan array binding signal (z-score),[32],9.27
same,glycan array binding signal (z-score),[33],-0.488
same,glycan array binding signal (z-score),[34],1.18
same,glycan array binding signal (z-score),[35],0.079
same,glycan array binding signal (z-score),[36],0.232
same,glycan array binding signal (z-score),[37],1.31
same,glycan array binding signal (z-score),[38],0.6
same,glycan array binding signal (z-score),[39],2.5
same,glycan array binding signal (z-score),[40],-0.613
same,glycan array binding signal (z-score),[41],-0.556
same,glycan array binding signal (z-score),[42],-0.723
same,glycan array binding signal (z-score),[43],2.04
same,glycan array binding signal (z-score),[44],-0.343
same,glycan array binding signal (z-score),[45],-0.706
same,glycan array binding signal (z-score),[46],0.419
same,glycan array binding signal (z-score),[47],-0.785
same,glycan array binding signal (z-score),[48],2.59
same,glycan array binding signal (z-score),[49],0.206
B2,glycan array binding signal (z-score),[50],-0.268
same,glycan array binding signal (z-score),[51],-0.091
same,glycan array binding signal (z-score),[52],0.07
same,glycan array binding signal (z-score),[53],0.265
same,glycan array binding signal (z-score),[54],0.006
